Reference: PubChem BioAssay (NCATS)
Values joined by “and” are separate entries in the source; they are usually repeats but may differ in a detail not shown here. Identical values can stand only once. Results filed as inconclusive are left out. Where a call stands in place of a potency, no number is given. Active and inactive are the calls of the source. The call rests on the fitted dose curve; in most records, active means well fitted curve in the direction sought with a large enough effect; inconclusive means small, poorly fitted or top-dose-only effect, or another doubt; inactive means no such curve, though single readings can be large; an effect the other way counts as inactive or inconclusive.

How the values were obtained:
[1] = qHTS of pediatric cancer cell lines to identify multiple opportunities for drug repurposing: Confirmatory screen for Rh41 cells (AID 1347123);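 further: 48 h compound exposure; nearly all actives have a fitted effect of over 60% in size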
Method in brief: (§1)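 Viability after 48 h compound treatment at 37C, 500-1,000 cells/well, read as ATP luminescence with CellTiter-Glo. Primary screens used 11-point (MIPE, 0.78 nM-46 µM) or 8-point (NPC, 0.59 nM-46 µM) final concentrations; follow-up screens used 11-point dilutions.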

[2] = qHTS of pediatric cancer cell lines to identify multiple opportunities for drug repurposing: Confirmatory screen for RD cells (AID 1347124);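 further: cells exposed to compound for 48 h before viability readout; nearly all actives have a fitted effect of over 65% in size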
Method in brief: as §1

[3] = qHTS of pediatric cancer cell lines to identify multiple opportunities for drug repurposing: Confirmatory screen for Rh18 cells (AID 1347125); further: nearly all actives have a fitted effect of over 55% in size
Method in brief: as §1

[4] = qHTS of pediatric cancer cell lines to identify multiple opportunities for drug repurposing: Confirmatory screen for Rh30 cells (AID 1347126); further: nearly all actives have a fitted effect of over 55% in size
Method in brief: as §1

[5] = qHTS of pediatric cancer cell lines to identify multiple opportunities for drug repurposing: Confirmatory screen for SK-N-SH cells (AID 1347129);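 further: cells exposed to compound for 48 h before viability read; nearly all actives have a fitted effect of over 60% in size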
Method in brief: as §1

[6] = molecular target: N-terminal Xaa-Pro-Lys N-methyltransferase 1 (Homo sapiens) (UniProt Q9BV86); test: qHTS Assay for Inhibitors of N-terminal methyltransferase 1 (NTMT1): LOPAC validation of the NTMT1 SAHH-coupled ThioGlo3 Assay (AID 1347143);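 further: SAH from peptide methylation measured as thiol fluorescence via SAHH coupling and ThioGlo3; nearly all actives have a fitted effect of over 70% in size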
N-terminal Xaa-Pro-Lys N-methyltransferase 1 (Homo sapiens), sequence (Q9BV86 whole entry, looked up): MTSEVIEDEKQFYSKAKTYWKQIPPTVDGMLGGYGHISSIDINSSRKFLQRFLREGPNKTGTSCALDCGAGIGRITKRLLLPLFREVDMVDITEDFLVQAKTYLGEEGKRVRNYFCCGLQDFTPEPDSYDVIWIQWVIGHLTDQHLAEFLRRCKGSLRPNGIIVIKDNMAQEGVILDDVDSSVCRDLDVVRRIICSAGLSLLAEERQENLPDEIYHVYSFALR
Method in brief: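 Recombinant human NTMT1 (125nM) was pre-incubated 1 min at room temperature with compounds over a concentration range, then a mix of 100uM SAM, 10uM SAHH and 15uM ThioGlo3 (concentrations in added reagent) was added. ThioGlo3 fluorescence (ex 340/em 450nm) after 30 min was normalized to the initial reading.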

[7] = test system: Zika virus NS2B-NS3 protease (unlinked); test: Optimization of GU AMC qHTS for Zika virus inhibitors: Unlinked NS2B-NS3 protease assay (AID 1347151); further: nearly all actives have a fitted effect of over 80% in size
Method in brief: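 Unlinked protease (25 nM final); buffer 10 mM Tris-HCl pH 8.0 + 0.01% Tween 20; AMC substrate; 15 min RT, dark; Δfluorescence normalized to no-inhibitor/no-enzyme controls; 4-parameter Hill fit.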

Furin (Homo sapiens) = Furin (Homo sapiens) (UniProt P09958); test: Furin counterscreen qHTS for Zika virus inhibitors (AID 1347149); further: nearly all actives have a fitted effect of over 70% in size
Furin (Homo sapiens), sequence (P09958 whole entry, looked up): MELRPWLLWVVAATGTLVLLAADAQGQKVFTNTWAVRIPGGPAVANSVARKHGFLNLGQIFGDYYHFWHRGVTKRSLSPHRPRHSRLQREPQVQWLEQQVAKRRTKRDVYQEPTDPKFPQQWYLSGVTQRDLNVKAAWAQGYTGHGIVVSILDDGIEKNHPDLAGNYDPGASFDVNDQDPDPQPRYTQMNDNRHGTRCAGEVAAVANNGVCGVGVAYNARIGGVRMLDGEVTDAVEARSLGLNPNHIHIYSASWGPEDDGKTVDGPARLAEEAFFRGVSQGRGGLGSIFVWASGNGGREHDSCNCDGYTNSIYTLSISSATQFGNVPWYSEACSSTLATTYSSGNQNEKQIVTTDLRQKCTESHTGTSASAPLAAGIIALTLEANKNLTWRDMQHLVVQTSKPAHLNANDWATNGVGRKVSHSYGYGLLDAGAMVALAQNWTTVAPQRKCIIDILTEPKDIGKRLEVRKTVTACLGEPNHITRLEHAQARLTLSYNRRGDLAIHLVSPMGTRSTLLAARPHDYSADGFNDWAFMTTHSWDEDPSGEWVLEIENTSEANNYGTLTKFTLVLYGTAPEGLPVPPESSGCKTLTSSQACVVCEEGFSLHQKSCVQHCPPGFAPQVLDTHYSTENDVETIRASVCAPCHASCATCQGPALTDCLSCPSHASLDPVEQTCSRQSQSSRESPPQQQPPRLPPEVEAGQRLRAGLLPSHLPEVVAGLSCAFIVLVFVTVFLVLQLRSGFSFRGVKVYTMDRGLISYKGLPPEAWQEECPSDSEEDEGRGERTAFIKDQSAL
Method in brief: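 Fluorogenic cleavage of BOC-RVRR-AMC (2 microM final, Km ~15 µM) was monitored (ex 340, em 450 nm) at 37C after 15 min RT preincubation of 5 nM furin with compounds in HEPES pH 7.0 buffer with CaCl2 and Triton X-100. Percent inhibition was fitted to a 4-parameter Hill curve.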

[8] = test system: Zika virus NS2B-NS3 protease (linked construct); test: Confirmatory screen NINDS AMC qHTS for Zika virus inhibitors (AID 1347152); further: nearly all actives have a fitted effect of over 70% in size
Method in brief: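 Enzyme (1 nM, linked construct) was preincubated with compound for 15 minutes at room temperature in 10 mM Tris-HCl pH 8.0 with 0.01% Tween 20. Bz-Nle-Lys-Arg-Arg-AMC was then added to 10 microM, and AMC fluorescence was recorded immediately and after 15 minutes.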

[9] = test system: Zika virus NS2B-NS3 protease (unlinked complex); test: Confirmatory screen GU AMC qHTS for Zika virus inhibitors (AID 1347153); further: nearly all actives have a fitted effect of over 70% in size;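 on potency: enzyme at 25 nM with substrate at 10 µM below its Km of 18.3 µM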
Method in brief: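 Fluorescence change (ex 340/em 450 nm) over 15 min, ~20% substrate conversion, normalized to no-inhibitor and no-enzyme controls, then Hill-fitted. Unlinked protease at 25 nM; AMC peptide 10 µM.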
Potency means the concentration at half of the fitted maximal effect.

For `NCCCC(N)(C(=O)O)C(F)F` (stereo not given), the Potency [1] was “inactive”, the Potency [2] was “inactive” and the Potency [3] was “inactive”. For the same molecule, the Potency [4] was “inactive”, the Potency [5] was “inactive” and the Potency [6] was “inactive”. The Potency [7] was “inactive”.

In the case of `COc1ccc(-c2ccc3c(N4CCOC[C@H]4C)nc(N4CCOC[C@H]4C)nc3n2)cc1CO`, the Potency [1] is reported as 0.233 µM (active), the Potency [4] is reported as 0.185 µM (active) and the Potency [5] is reported as 0.526 µM (active).

With `O=C(c1cc(Cc2n[nH]c(=O)c3ccccc23)ccc1F)N1CCN(C(=O)C2CC2)CC1` the Potency [1] was 9.27 µM (active), the Potency [2] was “inactive” and the Potency [3] was “inactive”. For the same molecule, the Potency [4] was “inactive” and the Potency [5] was 14.8 µM (active).

For `COc1ccc(-c2ccc3c(N4CCOCC4)nc(N4C[C@@H](C)O[C@@H](C)C4)nc3n2)cc1CO`, the Potency [1] was 0.657 µM (active), the Potency [2] was 1.31 µM (active) and the Potency [3] was 1.31 µM (active). The Potency [4] was 0.657 µM (active), the Potency [5] was 8.33 µM (active) and the Potency (Furin (Homo sapiens)) was 24.1 µM (active). The Potency [8] was 27.1 µM (active) and the Potency [9] was 27.1 µM (active).

With `O=C(Nc1nc2ccccc2n1CCN1CCOCC1)c1cccc([N+](=O)[O-])c1` the Potency [6] was “inactive” and the Potency [7] was “inactive”.

For `Nc1ccc(S(=O)(=O)Nc2ccnn2-c2ccccc2)cc1`, the Potency [6] was “inactive” and the Potency [7] was “inactive”.

In the case of `OC[C@H](Cc1ccccc1)Nc1nc(Oc2ccc3c(c2)CCC3)nc2c1ncn2Cc1ccc(-c2ccccc2)cc1`, the Potency [2] is reported as “inactive”, the Potency [3] is reported as “inactive” and the Potency [5] is reported as “inactive”.

For `CCOc1ccn(-c2ccc(F)cc2)c(=O)c1C(=O)Nc1ccc(Oc2ccnc(N)c2Cl)c(F)c1`, the Potency [2] was “inactive”, the Potency [4] was “inactive” and the Potency [5] was “inactive”.

For `CCOc1cc(N2CCC(O)CC2)ccc1Nc1ncc2c(n1)N(C)c1ccccc1C(=O)N2C`, the Potency [5] was 7.43 µM (active).

In the case of `OC(CCN1CCCCC1)(c1ccccc1)C1CC2C=CC1C2` (stereo not given), the Potency [6] is reported as “inactive” and the Potency [7] is reported as “inactive”.

With `CC(C)(C)NCC(O)c1ccc(O)c(CO)c1` (stereo not given) the Potency [6] was “inactive” and the Potency [7] was “inactive”.

For `CNC[C@H](O)c1cccc(O)c1`, the Potency [6] was “inactive” and the Potency [7] was “inactive”.

With `O=C(NOC[C@H](O)CO)c1ccc(F)c(F)c1Nc1ccc(I)cc1F` the Potency [2] was “inactive”, the Potency [3] was “inactive” and the Potency [4] was “inactive”.

In the case of `O=c1[nH]cnc2[nH]ncc12`, the Potency [6] is reported as “inactive” and the Potency [7] is reported as “inactive”.

For `CC(C=CC1=C(C)CCCC1(C)C)=CC=CC(C)=CC(=O)O`, the Potency [2] was “inactive”, the Potency [3] was “inactive” and the Potency [4] was “inactive”. For the same molecule, the Potency [5] was “inactive”.

For `Cc1cc2c(C(C)C)c(O)c(O)c(C=O)c2c(O)c1-c1c(C)cc2c(C(C)C)c(O)c(O)c(C=O)c2c1O`, the Potency [6] was 56.2 µM (active) and the Potency [7] was 0.377 µM (active).

In the case of `O=c1n(CCCN2CCN(c3cccc(Cl)c3)CC2)nc2ccccn12`, the Potency [6] is reported as 79.4 µM (active), the Potency (Furin (Homo sapiens)) is reported as 24.1 µM (active) and the Potency [7] is reported as 26.7 µM (active). The Potency [8] was 24.1 µM (active).

With `CS(=O)(=O)c1cccc(CNc2nc(Nc3ccc4c(c3)CCC(=O)N4)ncc2C(F)(F)F)c1` the Potency [6] was 56.2 µM (active).

For `CS(=O)(=O)c1ccc(C(=O)Nc2ccc(Cl)c(-c3ccccn3)c2)c(Cl)c1`, the Potency [2] was “inactive”, the Potency [3] was “inactive” and the Potency [4] was “inactive”. The Potency [5] was “inactive”.

In the case of `c1ccc([C@H]2CN3CCSC3=N2)cc1`, the Potency [6] is reported as “inactive” and the Potency [7] is reported as “inactive”.

In the case of `Cc1cnc(NC(=O)C2=C(O)c3ccccc3S(=O)(=O)N2C)s1`, the Potency [6] is reported as “inactive” and the Potency [7] is reported as “inactive”.

For `CCC(C)(C)C(=O)O[C@H]1C[C@@H](C)C=C2C=C[C@H](C)[C@H](CC[C@@H]3C[C@@H](O)CC(=O)O3)[C@H]21`, the Potency [4] was 16.5 µM (active) and the Potency [5] was 5.26 µM (active).

In the case of `CCCCNc1cc(C(=O)O)cc(S(N)(=O)=O)c1Oc1ccccc1`, the Potency [6] is reported as 50.1 µM (active), the Potency (Furin (Homo sapiens)) is reported as 27 µM (active) and the Potency [7] is reported as 29.9 µM (active). For the same molecule, the Potency [8] was 27.1 µM (active) and the Potency [9] was “inactive”.

In the case of `CC(C)(Sc1ccc(CCN(CCCCC2CCCCC2)C(=O)NC2CCCCC2)cc1)C(=O)O`, the Potency [6] is reported as “inactive”, the Potency (Furin (Homo sapiens)) is reported as “inactive” and the Potency [7] is reported as 15 µM (active).

For `CCCC(CCC)C(=O)O`, the Potency [6] was “inactive” and the Potency [7] was “inactive”.

With `Cc1[nH]c(=O)c(C#N)cc1-c1ccc2nccn2c1` the Potency [6] was 50.1 µM (active), the Potency (Furin (Homo sapiens)) was “inactive” and the Potency [7] was 21.2 µM (active). The Potency [8] was “inactive” and the Potency [9] was “inactive”.

With `NCCc1ccc(O)c(O)c1` the Potency [6] was 44.7 µM (active).

With `CCOC(=O)C1=C[C@]2(CC)CCCN3CCc4c(n1c1ccccc41)[C@@H]32` the Potency [6] was “inactive”.

In the case of `COc1cc(Nc2ncc3c(n2)-c2ccc(Cl)cc2C(c2c(F)cccc2OC)=NC3)ccc1C(=O)O`, the Potency [2] is reported as “inactive”, the Potency [3] is reported as “inactive” and the Potency [4] is reported as “inactive”.

In the case of `Cn1cnc([N+](=O)[O-])c1Sc1ncnc2nc[nH]c12`, the Potency [2] is reported as “inactive”, the Potency [6] is reported as “inactive” and the Potency (Furin (Homo sapiens)) is reported as “inactive”. For the same molecule, the Potency [7] was “inactive”.

In the case of `OC(CN1CCC(Cc2ccc(F)cc2)CC1)c1ccc(Cl)cc1` (stereo not given), the Potency [2] is reported as “inactive”, the Potency [3] is reported as “inactive” and the Potency [4] is reported as “inactive”. For the same molecule, the Potency [6] was “inactive” and the Potency [7] was “inactive”.

In the case of `CCc1cncnc1N1CCN(Cc2nc3ccc(C(F)(F)F)cc3[nH]2)CC1`, the Potency [6] is reported as “inactive” and the Potency [7] is reported as “inactive”.

In the case of `CCn1cc(C(=O)O)c(=O)c2cc(F)c(N3CCNC(C)C3)c(F)c21` (stereo not given), the Potency [6] is reported as 56.2 µM (active), the Potency (Furin (Homo sapiens)) is reported as 24.1 µM (active) and the Potency [7] is reported as 26.7 µM (active). The Potency [8] was 24.1 µM (active) and 27.1 µM (active).

For `NNCCc1ccccc1`, the Potency [7] was “inactive”.

With `CCCc1nc2c(C)cc(-c3nc4ccccc4n3C)cc2n1Cc1ccc(-c2ccccc2C(=O)O)cc1` the Potency (Furin (Homo sapiens)) was 24.1 µM (active), the Potency [8] was 21.5 µM (active) and the Potency [9] was “inactive”.

In the case of `Cc1cccc(-c2[nH]c(C(C)(C)C)nc2-c2ccc3nccnc3c2)n1`, the Potency [6] is reported as “inactive” and the Potency [7] is reported as “inactive”.

In the case of `C[C@]12CCC(=O)C=C1CC[C@@H]1[C@@H]2[C@@H](O)C[C@@]2(C)[C@H]1CC[C@]2(O)C(=O)CO`, the Potency [6] is reported as “inactive” and the Potency [7] is reported as “inactive”.

With `CC(C)C[C@H](NC(=O)[C@@H](O)[C@H](N)Cc1ccccc1)C(=O)O` the Potency [6] was “inactive” and the Potency [7] was “inactive”.

With `N[C@@H]1CONC1=O` the Potency [6] was “inactive” and the Potency [7] was “inactive”.

With `Clc1cccc(Cl)c1NC1=NCCN1` the Potency [6] was “inactive” and the Potency [7] was “inactive”.

For `CC(C)NCC(O)COc1ccc(COCCOC(C)C)cc1` (stereo not given), the Potency [6] was “inactive” and the Potency [7] was “inactive”.

In the case of `NC[C@H](O)c1ccc(O)c(O)c1`, the Potency [7] is reported as “inactive”.

In the case of `Oc1ccc(C2CNCCc3c2cc(O)c(O)c3Cl)cc1` (stereo not given), the Potency [6] is reported as 44.7 µM (active) and the Potency [7] is reported as 16.8 µM (active).
